Compound activity as filed in PubChem.
KDM5B inh: Primary screen for KDM5B Histone Demethylases FDH-coupled qHTS; Potency, µM (highest dose often 57.7 µM), hits mostly inhibitors; KDM5B demethylase, FDH-coupled NADH fluorescence (FDH is formaldehyde dehydrogenase); AID 1347165, 2019; Lysine-specific demethylase 5B (Homo sapiens), Q9UGL1; hit rate 2.6% among 220,000; active = well fitted inhibition curve with a large enough effect; also: 0% is about no effect; nearly all actives have a fitted effect of over 70% in size
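Inhibition is measured as reduced NADH fluorescence generation from FDH coupling to formaldehyde release. Truncated KDM5BΔAP at 200 nM final acts on H3K4me3 peptide (12.5 µM in substrate mix) in pH 7.5 HEPES buffer with Tween-20, 30 min, room temperature.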
Starred values were filed as active, the others as inactive; i = inactive. Many of the other results were omitted from the sample, so hits are more common in it than they were. Potency is read from the fitted curve at half-maximal effect.

SMILES	KDM5B inh
COc1ccc(OCc2nc(C3CN(C(=O)Cc4c[nH]c5ccccc45)C3)no2)cc1	i
Cc1cc2nc(-c3cccc(NC(=O)c4cccnc4)c3C)oc2cc1C	i
CCc1cccc(NC(=O)c2c(-c3ccccc3Cl)noc2C)c1	i
Cc1noc2c(N3CCOCC3)cc(-c3cccnc3)nc12	i
COc1cccc(C(=O)Nc2c(NC3CCCC3)c3ccccc3oc2=O)c1	i
COc1ccccc1CN1CCC2(CC1)OC(=O)N(Cc1ccccc1)C2(C)c1ccccc1 (stereo not drawn)	i
COc1c(C)cc(Br)cc1C(=O)Nc1sc2c(c1C(N)=O)CCCCC2	i
CCCCCCNC(=S)Nc1ccc(F)cc1	i
Cc1ccc(NC(=O)CCn2c(=O)oc3cc(S(=O)(=O)N4CCCC4)ccc32)cc1C(F)(F)F	i
CC(=C/c1ccccc1)/C=N/Nc1ccc(Cl)cc1	i
COc1ccc(-c2c(C)c3cc(OS(=O)(=O)c4ccccc4)ccc3oc2=O)cc1	i
CNC(=O)NCCC1CCN(C(=O)Nc2cccc(Cl)c2)CC1	i
O=C(NCc1ccco1)C1CC(c2ccccc2)CN(C(=O)C2CCCC2)C1 (stereo not drawn)	i
CC(C)Oc1ccc(CNC(=O)Cn2ncn3nc(-c4cccs4)cc3c2=O)cc1	i
CCC(C(=O)NCc1ccc(C(=O)OC)cc1)c1ccccc1 (stereo not drawn)	i
Cc1ccc(OCCN2CCC(CO)CC2)cc1	i
CCNC(=S)NNC(=O)C(C)(C)O	i
CC(C)C[C@@H]1N[C@H](C(=O)N2CCN(C)CC2)Cc2cn(Cc3ccccn3)c3cccc1c23	i
COc1cncc(N2CC3(COCC(=O)N(Cc4cccc(OC(F)(F)F)c4)C3)C2)c1	28.2µM*
CC(NC(=O)c1ccc2c(c1)NC(=O)CS2)C1CC1 (stereo not drawn)	i
Cc1c(Cl)cccc1NC(=O)COC(=O)c1cc(=O)c2ccccc2o1	i
COc1cc2c(cc1OC)-c1c(c(C(=O)NCCN(C)C)nn1-c1ccccc1)C2	i
CCCCNC(=O)c1cccc2c1CCN2C(=O)Nc1ccccc1	i
O=C(CCS(=O)(=O)Cc1ccccc1)Nc1cc(F)cc(F)c1	i
COc1cc(F)ccc1-c1cc(C(=O)NCc2c(C)cc(C)[nH]c2=O)c2c(c1)N(C(C)C)CCO2	31.6µM*
SMILES	KDM5B inh
CCC1CCc2c(sc(NC(=O)C(C)C)c2C#N)C1 (stereo not drawn)	i
Cc1ccc(-c2cc3c(ccn3C)c(C(=O)NCCc3cnc[nH]3)n2)cn1	i
O=C1CC(C(=O)Nc2ccc(Cl)cc2Cl)n2nc(-c3ccccc3)cc2N1 (stereo not drawn)	i
Cc1ccccc1C(=O)Nc1ccc(C(=O)NNC(=S)Nc2ccccc2)cc1	i
CN(C)C[C@@H]1CN(c2ccccn2)C[C@H]1NC(=O)Cn1c(=O)oc2ccccc21	22.4µM*
CCOc1ccccc1NC(=O)CC1CCCN(c2cnn(CC3CC3)c(=O)c2)C1 (stereo not drawn)	i
Cc1ccc(CC(=O)NCc2nnc3cc(-c4nc(C(C)C)no4)ccn23)cc1	25.1µM*
CC(C)C[C@@H]1N[C@H](C(=O)NCc2ccccc2)Cc2cn(Cc3ccncc3)c3cccc1c23	i
CN1Cc2ccc(NCc3ccccc3)nc2C(C)(C(=O)NC2CCC2)C1 (stereo not drawn)	i
O=C(O)c1ccc(C#Cc2ccccc2)cc1	i
COc1cc(/C=C(/C#N)c2ccc(C(F)(F)F)cn2)cc(OC)c1O	i
O=C(N[C@H]1CO[C@H]2[C@@H]1OC[C@@H]2Nc1nccc(-c2cccc(F)c2)n1)c1cccs1	35.5µM*
Cc1nc2ncccn2c1C(=O)N1CCC2(CCCN(C)C2=O)C1 (stereo not drawn)	28.2µM*
CC(C)(Oc1nn(Cc2cccc(Cl)c2)c2ccccc12)C(=O)NCCN1CCOCC1	i
Cc1cccc(NC(=O)COC(=O)c2n[nH]c(=O)c3ccccc23)c1	i
O=C(Nc1ccccc1-c1nc(Cc2ccccc2)no1)c1cccnc1	i
Cc1cccc(NC2=NS(=O)(=O)c3ccccc32)c1C	i
Cc1nc(NC(C)C)sc1C(=O)NCc1ccco1	i
COCCNC(=O)[C@@H]1Cc2cn(Cc3cccnc3)c3cccc(c23)[C@H](CC(C)C)N1	i
Cc1cc(NC(=O)CCn2nc(-c3cccs3)oc2=O)ccc1Br	i
COc1ccccc1-c1cc(C(=O)NCCc2ccc(Cl)cc2)c2cnn(C)c2n1	79.4µM*
Cc1oc2ncn(C)c(=O)c2c1C(=O)N1CCN(c2ccccc2F)CC1	i
CN(CC(=O)N1CCn2nc(Cc3ccccc3)cc2C1)Cc1ccncc1	14.1µM*
O=C(NC1CC1)c1nc(-c2cccnc2)c2ccccn12	89.1µM*
COCC(=O)Nc1nc2c(s1)C[C@@H]1[C@](C)(CO)[C@H](O)CC[C@@]1(C)[C@@H]2CC(=O)NCc1ccc(OC)cc1	i
SMILES	KDM5B inh
COCCNC(=O)N1CC=C(c2ccc(F)cc2)CC1	i
COCCCNc1cc(Cl)nc2ccnn12	i
CCN1CCN(C(=O)c2ccc3c(c2)N(Cc2cccc(F)c2)C(=O)c2ccccc2S3)CC1	i
COc1cccc(C(=O)C(C#N)C(=O)Nc2ccccc2)c1 (stereo not drawn)	i
COc1cc(NC(=O)c2cnc(SC)nc2C(F)(F)F)cc(OC)c1	i
c1cncc(CNC[C@H]2Cn3c(-c4ccc5c(c4)OCCO5)cnc3CO2)c1	i
COc1cc(F)ccc1-c1cc2c(ccn2Cc2ccncc2)c(N2CCOCC2)n1	35.5µM*
CN(CC(=O)Nc1ccccc1)C(=O)c1cc2c(s1)CCCCC2	i
COc1nc(C(=O)NCC(=O)NC(C)(C)C)cc2ccccc12	i
CC(C)NC(=O)c1nc(-c2cccc(F)c2)c2cnccn12	31.6µM*
Cc1ccc(C(=O)NCc2nc(C)cs2)c(C)c1	i
CCOC(=O)c1cc(NC(=O)C2CCC2)cc(C(=O)OCC)c1	i
CC(C)Cn1nc(C(=O)N2CC(C(=O)N3CCCCC3)Oc3ccccc32)c2ccccc2c1=O (stereo not drawn)	i
Cc1nc(C)c(C(=O)NCC2Cn3cccc3C(=O)N2Cc2ccccc2)s1 (stereo not drawn)	i
c1ccc(-c2cc(NCCCOc3cccnc3)n3nccc3n2)cc1	22.4µM*
CCNCc1ccc(-c2ccccc2Cl)o1	i
C[C@@H]1CN(C(=O)c2ccnc(-c3nnc4ccc(Nc5ccccc5)nn34)c2)C[C@H](C)O1	i
CCc1cccc2c(C(=O)CN3C(=O)CC4(CCCC4)C3=O)c[nH]c12	i
CN1CCOc2c(C(=O)NCCc3cnc[nH]3)cc(-c3cccnc3)cc21	i
Cc1cc(CNC(=O)c2cc(-c3ccccc3)cc3c2OCCN3C)no1	39.8µM*
C=CCN(C)C(=O)[C@@H](C)C1CC[C@@]2(C)Cc3sc(-c4cccnc4)nc3[C@@H](C)[C@@H]2[C@H]1O (stereo partly drawn)	31.6µM*
CCOc1ccc(-c2cc3c(=O)n(CCNC(=O)c4cccc(Cl)c4)ccn3n2)cc1	i
CC(=O)N1CCC2(CC1)OC(=O)N(Cc1ccc(O)cc1)C2(C)c1ccccc1 (stereo not drawn)	i
O=C(CN1C(=O)CSc2ccccc21)NO	i
